Tb PFK inh-1 – qHTS Assay to Find Inhibitors of T. brucei phosphofructokinase; T. brucei PFK, ADP-Glo luminescence; AID 485367, 2010; ATP-dependent 6-phosphofructokinase (Trypanosoma brucei brucei), O15648; hit rate 0.17% among 330,000; Potency, µM (titrated, usually from 57.5 µM), for inactives: top-dose activity, negative = inhibition, usual class: inhibitors;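 further: 0% = uninhibited 1x PFK enzyme wells and -100% = no-enzyme wells; nearly all actives have a fitted effect of over 60% in size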
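Compounds were pin-transferred as a titration series up to 57 uM into substrate buffer (0.5 mM F6P, 0.1 mM ATP, pH 8.0), then 1.25 nM PFK was added and reactions ran 45 min before ADP-Glo detection.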
Pin1 inh – qHTS Assay to Find Inhibitors of Pin1; Peptidyl-prolyl cis-trans isomerase NIMA-interacting 1 (Homo sapiens), Q13526; Pin1 FP peptide displacement, HiFluor488, 10 min; Potency, µM (titrated, usually from 115 µM), without a hit: top-dose activity, negative = inhibition, actives largely listed as inhibitors; hit rate 0.009% among 390,000; active means well fitted inhibition curve with a large enough effect in the polarisation, with a control signal flat, not every such curve was filed as active; inconclusive means small, poorly fitted or top-dose-only effect, or effect the other way, or a change in a side signal; inactive means no such curve, though single readings can be large or run the other way; the % refers to the polarisation; further: on the % scale 0 is the no-effect control and ±100 the full control effect
GLS inh – qHTS for Inhibitors of Glutaminase (GLS). Glutaminase kidney isoform, mitochondrial (Homo sapiens), O94925. GLS enzymatic activity, qHTS titration. Potency, µM (highest dose often 45.5 µM), inactives show at the highest dose activity change, negative = inhibition, actives largely listed as inhibitors. hit rate 0.21% among 410,000; further: on the % scale 0 is the no-effect control and ±100 the full control effect
Target sequence (O94925 whole entry, looked up, canonical isoform): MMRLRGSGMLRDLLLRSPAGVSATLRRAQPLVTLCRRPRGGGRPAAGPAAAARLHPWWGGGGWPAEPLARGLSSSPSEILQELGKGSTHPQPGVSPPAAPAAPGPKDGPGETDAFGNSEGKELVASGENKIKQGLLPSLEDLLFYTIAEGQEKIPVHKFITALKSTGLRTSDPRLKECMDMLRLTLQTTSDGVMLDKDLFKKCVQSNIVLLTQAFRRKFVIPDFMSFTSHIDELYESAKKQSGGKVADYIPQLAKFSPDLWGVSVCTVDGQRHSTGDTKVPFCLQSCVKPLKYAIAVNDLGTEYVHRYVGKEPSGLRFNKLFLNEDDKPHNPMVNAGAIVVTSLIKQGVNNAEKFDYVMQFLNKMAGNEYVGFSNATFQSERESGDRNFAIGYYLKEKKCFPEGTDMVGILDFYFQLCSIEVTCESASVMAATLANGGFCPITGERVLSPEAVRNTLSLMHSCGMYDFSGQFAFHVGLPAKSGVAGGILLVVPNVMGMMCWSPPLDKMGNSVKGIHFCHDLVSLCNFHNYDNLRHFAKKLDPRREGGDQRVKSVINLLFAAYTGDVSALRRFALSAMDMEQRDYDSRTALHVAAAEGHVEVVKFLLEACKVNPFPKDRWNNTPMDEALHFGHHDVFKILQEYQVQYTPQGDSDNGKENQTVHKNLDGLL
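hKGA; 45 mM KH2PO4 pH 8.2 + 0.02% Tween-20; cpd via pin tool; 1 mM Gln soln; GluOx/HRP/Amplex Red; RT 30 min; fluor. t0 & final.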
VDR inh – Inhibitors of the vitamin D receptor (VDR): qHTS | VDR-SRC2-3 peptide fluorescence polarization, 2 h | Potency, µM, inactives show max response, negative = inhibition, hits mostly inhibitors | hit rate 0.93% among 400,000 | AID 504847, 2011; further: on the % scale 0 is the no-effect control and ±100 the full control effect
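Two reagent solutions held at 4 deg C in the dark were dispensed, compounds pinned at 23 nl, and the mixture incubated 2 h at room temperature. Read-out: fluorescence polarization of VDR–SRC2-3 peptide binding.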
PGK inhibitor – qHTS Assay to Find Inhibitors of Phosphoglycerate Kinase. Phosphoglycerate kinase, glycosomal (Trypanosoma brucei brucei), P07378. PGK/GAPDH coupled, Kinase-Glo luminescence, 60 min. Potency, µM (titrated, usually from 57.5 µM), inactives show at the top dose activity change, negative = inhibition, most hits filed as inhibitors. hit rate 0.043% among 380,000; further: on the % scale 0 is the no-effect control and ±100 the full control effect; nearly all actives have a fitted effect of over 60% in size
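Luminescent ATP detection (Kinase-Glo Plus) follows a 60-minute room-temperature incubation, with wells lacking PGK as controls. Buffer: 100 mM TEA (pH 7.6), 5 mM MgCl2, 0.01% Tween-20. Coupling enzyme GAPDH (100 nM final) supplies unstable 1,3-BPG in-well.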
TbPFK ATP – Tb PFK orthogonal confirmatory assay using ATP depletion (Kinase-Glo Plus) as an alternative measure of Tb PFK activity: Hit Validation; shares compounds with Tb PFK inh-1; Tb PFK enzyme, ATP depletion, Kinase-Glo Plus luminescence; Potency, µM (highest dose often 57.5 µM), without a hit: top-dose inhibition; hit rate 47% among 1,100; calls by dose curve; further: nearly all actives have a fitted effect of over 60% in size
Tb PFK inh-2 – Inhibitors of T. brucei phosphofructokinase: Hit Validation. shares compounds with Tb PFK inh-1. purified T. brucei PFK, ADP-Glo luminescence, 45 min. Potency, µM (top dose mostly 57.5 µM), inactives show at the highest dose activity change, negative = inhibition, actives largely listed as inhibitors. hit rate 41% among 1,100;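 further: plate controls were full PFK enzyme control for no effect and no enzyme control for full effect; nearly all actives have a fitted effect of over 60% in size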
Numbers without * were called inactive; i = inactive; ? = inconclusive; . = no result given; ! = a repeat was not active; [ ] = another dose, or the depositor's remark. A selection: hits, their analogues and other compounds. The true share with any hit is near 1.1%. Unless noted, the call rests on the fitted dose curve; in most records, active means well fitted curve in the direction sought with a large enough effect; inconclusive means small, poorly fitted or top-dose-only effect, or another doubt; inactive means no such curve, though single readings can be large; an effect the other way counts as inactive or inconclusive. Potency means the concentration at half of the fitted maximal effect.

SMILES	Tb PFK inh-1	Pin1 inh	GLS inh	VDR inh	PGK inhibitor	TbPFK ATP	Tb PFK inh-2
CCCCn1c(NC(=O)c2ccco2)c(C(=O)OCC)c2nc3ccccc3nc21	3%	?	-8%	-72%	-3%	.	.
C=CCNC(=O)N1CCc2[nH]c3ccc(F)cc3c2C1	?	?	5%	2%	.	?	?
Cc1cc(-n2c(/C=C/c3cccs3)nc3ccccc3c2=O)ccc1Br	.	-4%	2%	6%	-3%	.	.
O=C(CSc1nnc(CNc2ccc(F)cc2)o1)N1CCCc2ccccc21	27µM*	-7%	19%	?	4%	12µM*	27µM*
COc1ccc(NCc2ccc([N+](=O)[O-])s2)cc1	?	?	6%	12%	1%	13µM*	27µM*
Cc1nn(Cc2ccc(Cl)c(Cl)c2)c(C)c1NC(=O)c1cc(CC(C)C)on1	30µM*	0%	-5%	12%	-3%	11µM*	12µM*
Clc1cccc(N2CCNCC2)c1	-17%	-1%	0%	-9%	-9%	.	.
CC(NCc1ccc(Cl)c(Cl)c1)C(O)c1ccccc1 (stereo not given)	?	-6%	8%	-5%	0%[11.5 µM]	12µM*	24µM*
NC(=O)CNC(=O)C1CCCc2c1[nH]c1ccc(Cl)cc21 (stereo not given)	6µM*	-15%	-8%	1%	i	2.4µM*	3.4µM*
O=C(O)[C@@H]1C[C@H]2C[C@@H](CP(=O)(O)O)CC[C@H]2CN1	.	17%	.	4%	.	.	.
CC1CN(c2ccc([N+](=O)[O-])cc2Cl)CCN1 (stereo not given)	9.5µM*	4%	-11%	-16%	i	27µM*	30µM*
O=C(C(=O)N1CCOCC1)c1cn(CC(=O)N2CCc3ccccc3C2)c2ccccc12	?	-1%	2%	0%	0%	?	?
CCCC(C)(COC(N)=O)COC(=O)NC1CC1 (stereo not given)	.	.	5%	2%	.	.	.
CCOc1ccc2nc(NC(=O)c3cccn(Cc4ccccc4Cl)c3=O)sc2c1	.	-4%	-2%	-2%	-4%	.	.
CCCC12CN3CC(C)(CN(C1)C3c1c(C)[nH]c(=O)[nH]c1=O)C2=O (stereo not given)	.	-16%	2%	-7%	0%	.	.
CNC(C)Cc1ccc2c(c1)OCO2 (stereo not given)	.	.	-3%[99.4 µM]	.	.	.	.
O=C1C=CC(=O)N1CCNc1ncc(C(F)(F)F)cc1Cl	21µM*	20%	?	22µM*	i	5.4µM*	13µM*
Cc1noc(NS(=O)(=O)c2ccc(NC(=O)Cc3ccc([N+](=O)[O-])cc3)cc2)c1C	6µM*	-3%	-3%	-28%	-4%	3.4µM*	12µM*
COc1ccc2c(c1O)-c1cc(O)cc3c1[C@@H](C2)N(C)CC3	.	.	.	3%	.	.	.
O=C(Nc1ccc(Cl)c(Cl)c1)O/N=C/c1ccncc1	8.5µM*	6%	5%	7%	-2%	?	?
C[C@]12CCC3C(CC[C@H]4C[C@@H](O)CC[C@]34C)C1=CC[C@@H]2O (stereo not given in full)	.	.	-4%	.	-4%	.	.
C[C@H]1COc2cc(N3CCN(C)CC3)ccc2S(=O)(=O)N1	.	.	14%	.	.	.	.
CC(C)(C#CCCCCC#CC(C)(C)[N+](C)(C)C)[N+](C)(C)C	-6%	.	.	.	.	.	.
CC(C)C[C@H](NC(=O)[C@H](CC(C)C)NC(=O)[C@H](Cc1ccccc1)NC(=O)[C@@H](N)Cc1ccc(O)cc1)C(=O)N[C@@H](CCCN=C(N)N)C(=O)N[C@@H](CC(N)=O)C(=O)N1CCC[C@H]1C(=O)O	.	.	.	0%	.	.	.
CC/C=C\C/C=C\C/C=C\C/C=C\C/C=C\CCCC(N)=O	.	.	.	-1%	.	.	.
SMILES	Tb PFK inh-1	Pin1 inh	GLS inh	VDR inh	PGK inhibitor	TbPFK ATP	Tb PFK inh-2
O=C(Nc1ccc2c(c1)OCCO2)c1ccc(Cl)c([N+](=O)[O-])c1	27µM*	-1%	11%	-12%	i	12µM*	27µM*
CCCCC(=O)Nc1ccc(F)c(Cl)c1	?	-1%	-28%	-4%	-5%	?	-12%
CC1(C)C(C(Cl)Cl)C2(Cl)C(Cl)C(Cl)C1(Cl)C2(Cl)Cl (stereo not given)	.	.	.	-14%	.	.	.
Cc1ccc(Cn2cccc(C(=O)Nc3ccc(C)c(Cl)c3)c2=O)cc1	.	-3%	-15%	9%	-10%	.	.
CN1C2CNC(=O)CC1C1CCC2C1 (stereo not given)	.	.	6%	.	i	.	.
CC(CS(=O)(=O)c1ccc2c(c1)NC(=O)CS2)C(=O)N1CCN(c2cccc(Cl)c2)CC1 (stereo not given)	15µM*	25%	-1%	-4%	?	21µM*	12µM*
O=C(Nc1ccc(S(=O)(=O)Nc2ccccc2)cc1)C1COc2ccccc2O1 (stereo not given)	11µM*	0%	-2%	12%	-3%[11.5 µM]	12µM*	30µM*
CN1CCN(c2ccc([N+](=O)[O-])cc2Cl)CC1	-3%	-4%	0%	-28%	1%	.	.
O=C(Nc1cccs1)Nc1ccc(Br)cc1F	?	14%	?	?	-3%	?	?
COc1cc(Br)c(Br)cc1N	?	-5%	3%	-2%	i	21µM*	?
COC(=O)C1=C(c2ccc(OCc3ccccc3)cc2)C[C@@H]2CC[C@H]1N2C(=O)NCCc1ccc(F)cc1	.	.	-5%	.	-4%	.	.
O=C(O)CCN1C(=O)c2ccc(NC(=O)Cc3ccc(Cl)cc3)cc2C1=O	19µM*	-6%	1%	0%	-11%	?	27µM*

Compound activity deposited in PubChem BioAssay by National Center for Advancing Translational Sciences (NCATS).
